Where a name gives a salt, the structure may show the parent alone.
Columns and labels:
Settings in all cases: incubation time: 27 h, anaerobic, 37 °C;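 for the amine columns active = adjusted P below 0.05 in both replicates with a change the same way and a mean fold change under 0.8 or over 1.25; inactive = the rest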
[1] = tested on: Clostridium sporogenes DSM 1664; experiment: growth (OD595) fold change vs plate DMSO controls (fold change (ratio)); higher = more growth
In short: (§1)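 To obtain OD, 595 nm absorbance readings were blank-subtracted, corrected for compound background using 20 µM compound solutions in water, and multiplied by a calibration factor of 5. They came from 96-well mGAM cultures grown anaerobically for 27 h at 37 °C and shaken before reading. Growth is the fold change relative to the median of plate DMSO controls. Two biological replicates were averaged, and fold changes above 1.5 were set to NA.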

Escherichia coli IAI1 [2] = experiment: as above
In short: as §1

[3] = tested on: Klebsiella aerogenes DSM 30053; experiment: as above
In short: as §1

[4] = tested on: Ruminococcus gnavus DSM 108212; experiment: as above
In short: as §1

[5] = tested on: Klebsiella aerogenes DSM 30053; experiment: fold change of Histamine concentration vs plate DMSO controls (fold change (ratio)); higher = more amine produced, active = hit call of the paper (significant change in both replicates, either direction)
In short: (§2)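 Using LC–triple-quadrupole MS with dynamic MRM, amines were quantified against external calibration curves and corrected for drift within each batch. Samples were whole anaerobic mGAM cultures of four gut strains, grown 27 h at 37 °C from OD 0.1 before 1:1 dilution, extracted with cold acetonitrile/methanol containing 0.1% formic acid and centrifuged. Compounds were present at 20 µM final (sweeteners at 50 µM final). The numbers are fold changes versus plate DMSO controls, each the mean of 2 biological replicates.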

[6] = tested on: Clostridium sporogenes DSM 1664; experiment: fold change of Tryptamine concentration vs plate DMSO controls (fold change (ratio)); higher = more amine produced, active = hit call of the paper (significant change in both replicates, either direction)
In short: as §2

[7] = tested on: Ruminococcus gnavus DSM 108212; experiment: as above
In short: as §2

Escherichia coli IAI1 [8] = experiment: fold change of Putrescine concentration vs plate DMSO controls (fold change (ratio)); higher = more amine produced, active = hit call of the paper (significant change in both replicates, either direction)
In short: as §2

[9] = tested on: Klebsiella aerogenes DSM 30053; experiment: as above
In short: as §2

Escherichia coli IAI1 [10] = experiment: fold change of Cadaverine concentration vs plate DMSO controls (fold change (ratio)); higher = more amine produced, active = hit call of the paper (significant change in both replicates, either direction)
In short: as §2

[11] = tested on: Klebsiella aerogenes DSM 30053; experiment: as above
In short: as §2

[12] = tested on: Ruminococcus gnavus DSM 108212; experiment: fold change of 2-Phenylethylamine concentration vs plate DMSO controls (fold change (ratio)); higher = more amine produced, active = hit call of the paper (significant change in both replicates, either direction)
In short: as §2

| SMILES | growth [1] | growth (Escherichia coli IAI1 [2]) | growth [3] | growth [4] | fold change of Histamine concentration [5] | fold change of Tryptamine concentration [6] | fold change of Tryptamine concentration [7] | fold change of Putrescine concentration (Escherichia coli IAI1 [8]) | fold change of Putrescine concentration [9] | fold change of Cadaverine concentration (Escherichia coli IAI1 [10]) | fold change of Cadaverine concentration [11] | fold change of 2-Phenylethylamine concentration [12] |
| --- | --- | --- | --- | --- | --- | --- | --- | --- | --- | --- | --- | --- |
| CC[C@H]1OC(=O)C[C@@H](O)[C@H](C)[C@@H](O[C@@H]2O[C@H](C)[C@@H](O[C@H]3C[C@@](C)(O)[C@@H](O)[C@H](C)O3)[C@H](N(C)C)[C@H]2O)[C@@H](CC=O)C[C@@H](C)C(=O)/C=C/C(C)=C/[C@@H]1CO[C@@H]1O[C@H](C)[C@@H](O)[C@@H](OC)[C@H]1OC [Tylosin] (20 µM) | 0 | 0.953 | 0.966 | 0.0976 | 0.792 (inactive) | 0.0522 (active) | 0.0892 (active) | 0.849 (inactive) | 1.05 (inactive) | 0.984 (inactive) | 1.02 (inactive) | 0.105 (active) |
| O=C1CN2Cc3c(ccc(Cl)c3Cl)N=C2N1 [Anagrelide] (20 µM) | 0.955 | 1.11 | 1.05 | 1.14 | 0.845 (inactive) | 1.03 (inactive) | 1.02 (inactive) | 1.05 (inactive) | 0.986 (inactive) | 1.16 (inactive) | 1.01 (inactive) | 0.962 (inactive) |
| CC1(C)S[C@@H]2[C@H](NC(=O)C(C(=O)O)c3ccccc3)C(=O)N2[C@H]1C(=O)O (stereo not given in full) [Carbenicillin disodium salt] (20 µM) | 0 | 1.19 | 1.05 | 0.00334 | 1.02 (inactive) | 0.0162 (active) | 0.0824 (active) | 0.927 (inactive) | 0.986 (inactive) | 1.79 (active) | 1.05 (inactive) | 0.0579 (active) |
| COC(=O)C1=C(C)NC(C)=C(C(=O)OCCN(C)Cc2ccccc2)C1c1cccc([N+](=O)[O-])c1 (stereo not given) [Nicardipine hydrochloride] (20 µM) | 1.11 | 0.934 | 1.01 | 1.18 | 0.982 (inactive) | 0.981 (inactive) | 0.915 (inactive) | 1.04 (inactive) | 0.999 (inactive) | 0.995 (inactive) | 0.99 (inactive) | 0.858 (inactive) |
| CS(=O)(=O)c1ccc(C2=C(c3ccccc3)C(=O)OC2)cc1 [Rofecoxib] (20 µM) | 1 | 0.962 | 0.973 | 1.1 | 0.981 (inactive) | 1.2 (inactive) | 1.08 (inactive) | 1.02 (inactive) | 0.99 (inactive) | 1.04 (inactive) | 1.01 (inactive) | 1.07 (inactive) |
| CCCCC(C)(O)C/C=C/[C@H]1[C@H](O)CC(=O)[C@@H]1CCCCCCC(=O)OC (mixture of isomers) [Misoprostol] (20 µM) | 1.14 | 0.994 | 1.03 | 1.19 | 1.04 (inactive) | 0.979 (inactive) | 0.987 (inactive) | 0.988 (inactive) | 1.02 (inactive) | 0.994 (inactive) | 0.995 (inactive) | 0.945 (inactive) |
| O=C(O)CCCC[C@@H]1SC[C@@H]2NC(=O)N[C@@H]21 [Biotin] (20 µM) | 1.02 | 0.975 | 0.981 | 1.12 | 1.02 (inactive) | 0.954 (inactive) | 1.03 (inactive) | 0.982 (inactive) | 1.02 (inactive) | 1.01 (inactive) | 0.997 (inactive) | 1.06 (inactive) |
| O=P(O)(O)C(O)(Cn1ccnc1)P(=O)(O)O [Zoledronic acid hydrate] (20 µM) | 1.08 | 0.974 | 0.978 | 1 | 1.08 (inactive) | 0.973 (inactive) | 0.629 (inactive) | 0.987 (inactive) | 1.02 (inactive) | 1.05 (inactive) | 1 (inactive) | 0.627 (inactive) |
| Cc1cc2nc3c(=O)[nH]c(=O)nc-3n(C[C@H](O)[C@H](O)[C@H](O)CO)c2cc1C [Riboflavine] (20 µM) | 1.09 | 0.982 | 0.997 | 0.982 | 0.984 (inactive) | 1 (inactive) | 1.08 (inactive) | 0.989 (inactive) | 0.964 (inactive) | 1.01 (inactive) | 0.994 (inactive) | 1.15 (inactive) |
| OC[C@@H](O)[C@@H](O)[C@H](O)[C@H](O)CO [Mannitol] (50 µM) | 1.02 | 0.924 | 0.982 | 0.983 | 1.04 (inactive) | 1.01 (inactive) | 0.975 (inactive) | 0.919 (inactive) | 0.996 (inactive) | 1.11 (inactive) | 0.992 (inactive) | 0.976 (inactive) |
| COc1cc(-c2ccc(=O)[nH]n2)ccc1OC(F)F [Zardaverine] (20 µM) | 1.12 | 0.946 | 1.09 | 0.984 | 0.932 (inactive) | 0.971 (inactive) | 0.994 (inactive) | 0.953 (inactive) | 0.987 (inactive) | 1.01 (inactive) | 0.997 (inactive) | 0.952 (inactive) |
| N[C@@H](C(=O)N[C@@H]1C(=O)N2C(C(=O)O)=C(Cl)CS[C@H]12)c1ccccc1 [Cefaclor hydrate] (20 µM) | 0.594 | 0.999 | 1.06 | 0.999 | 0.947 (inactive) | 0.846 (inactive) | 0.783 (inactive) | 0.939 (inactive) | 1.07 (inactive) | 1.23 (inactive) | 1.03 (inactive) | 0.859 (inactive) |
| CC(=O)O[C@]1(C(C)=O)CC[C@H]2[C@@H]3C=C(C)C4=CC(=O)CC[C@@H]4[C@H]3CC[C@@]21C [Nomegestrol acetate] (20 µM) | 1.01 | 1.05 | 1.05 | 1.25 | 0.943 (inactive) | 1.01 (inactive) | 1.03 (inactive) | 1.03 (inactive) | 1 (inactive) | 0.946 (inactive) | 1.03 (inactive) | 1.02 (inactive) |
| CC1(C)O[C@@H]2C[C@H]3[C@@H]4C[C@H](F)C5=CC(=O)C=C[C@]5(C)[C@@]4(F)[C@@H](O)C[C@]3(C)[C@]2(C(=O)CO)O1 [Fluocinolone acetonide] (20 µM) | 1.13 | 1.04 | 1.01 | 0.973 | 1.06 (inactive) | 1.02 (inactive) | 0.996 (inactive) | 1.05 (inactive) | 1.04 (inactive) | 1.05 (inactive) | 1 (inactive) | 0.976 (inactive) |
| CN1CCN(CCCN2c3ccccc3Sc3ccc(Cl)cc32)CC1 [Prochlorperazine dimaleate] (20 µM) | 1.06 | 1.11 | 1.14 | 0.858 | 0.917 (inactive) | 1.04 (inactive) | 0.87 (inactive) | 0.974 (inactive) | 0.979 (inactive) | 0.971 (inactive) | 1.02 (inactive) | 0.97 (inactive) |
| NC(=O)c1cccnc1 [Nicotinamide] (20 µM) | 0.909 | 0.979 | 0.964 | 0.672 | 0.994 (inactive) | 0.971 (inactive) | 0.993 (inactive) | 1.02 (inactive) | 0.896 (inactive) | 1 (inactive) | 1.1 (inactive) | 0.953 (inactive) |
| OCCN1CCN(CC/C=C2/c3ccccc3Sc3ccc(C(F)(F)F)cc32)CC1 [Flupentixol dihydrochloride cis-(Z)] (20 µM) | 1.03 | 0.959 | 0.968 | 0.925 | 1 (inactive) | 1.12 (inactive) | 0.921 (inactive) | 1.02 (inactive) | 0.933 (inactive) | 0.852 (inactive) | 1.02 (inactive) | 1.06 (inactive) |
| C#Cc1cccc(Nc2ncnc3cc(OCCOC)c(OCCOC)cc23)c1 [Erlotinib] (20 µM) | 0.903 | 0.969 | 1.01 | 0.842 | 1.05 (inactive) | 1 (inactive) | 1.02 (inactive) | 0.987 (inactive) | 1.04 (inactive) | 1.02 (inactive) | 1.01 (inactive) | 1.05 (inactive) |
| O=C(OCCOCCO)c1ccccc1Nc1cccc(C(F)(F)F)c1 [Etofenamate] (20 µM) | 1.2 | 1.09 | 1.1 | 1.2 | 0.902 (inactive) | 0.955 (inactive) | 0.883 (inactive) | 1.05 (inactive) | 0.998 (inactive) | 1.02 (inactive) | 1.02 (inactive) | 0.861 (inactive) |
| CN1CC(=O)N2[C@H](c3ccc4c(c3)OCO4)c3[nH]c4ccccc4c3C[C@@H]2C1=O [Tadalafil] (20 µM) | 1 | 1.02 | 0.993 | 0.916 | 1.07 (inactive) | 1.07 (inactive) | 0.925 (inactive) | 0.957 (inactive) | 1.01 (inactive) | 1.03 (inactive) | 0.971 (inactive) | 0.911 (inactive) |
| Oc1ccc2ccccc2c1N=Nc1ccccc1 [Sudan I (1-phenylazo-2-hydroxynaphthalene)] (20 µM) | 0.978 | 1.06 | 1.08 | 1.12 | 0.924 (inactive) | 0.919 (inactive) | 1.04 (inactive) | 0.952 (inactive) | 0.893 (inactive) | 0.915 (inactive) | 1.08 (inactive) | 1.07 (inactive) |
| CCN(CC)CCNc1ccc(CO)c2sc3ccccc3c(=O)c12 [Hycanthone] (20 µM) | 1.05 | 1.03 | 1.03 | 0.939 | 0.979 (inactive) | 0.791 (active) | 0.917 (inactive) | 1.01 (inactive) | 0.993 (inactive) | 0.967 (inactive) | 1.01 (inactive) | 0.917 (inactive) |
| CCn1cc(C(=O)O)c(=O)c2cnc(N3CCNCC3)nc21 [Pipemidic acid] (20 µM) | 0.963 | 0 | 0.465 | 1.01 | 0.949 (inactive) | 1.01 (inactive) | 0.93 (inactive) | 0.313 (active) | 1.06 (inactive) | 1.81 (active) | 1.01 (inactive) | 0.934 (inactive) |
| CCn1cc(C(=O)O)c(=O)c2cc(F)c(N3CCNCC3)cc21 [Norfloxacin] (20 µM) | 0.0353 | 0.0339 | 0.239 | 0.814 | 0.0898 (active) | 0.0308 (active) | 0.863 (inactive) | 0.612 (active) | 0.792 (active) | 0.161 (active) | 0.963 (inactive) | 0.892 (inactive) |
| COc1ccc(-c2cc(=S)ss2)cc1 [Anethole-trithione] (20 µM) | 0.802 | 1.01 | 0.968 | 1.04 | 1.04 (inactive) | 1.18 (inactive) | 1.07 (inactive) | 1.01 (inactive) | 0.972 (inactive) | 1.01 (inactive) | 0.986 (inactive) | 1.07 (inactive) |
